Compound activity: PubChem BioAssay, The Scripps Research Institute Molecular Screening Center
An excerpt weighted towards active compounds, which were near 3.4% of everything screened.
FBW7 activator – FBW7 E3 ligase activators, primary screen, biochemical, AlphaScreen, human; F-box/WD repeat-containing protein 7 (Homo sapiens), Q969H0; AlphaScreen FBW7–phospho-cyclin E peptide binding, activator screen; normalized activity (activation), % at 26.1 µM; actives 0.13% (n = 650,000); AID 1259310, 2017; in the data active means normalized activity above about 1.9%;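 further: purified mutant Fbw7 with reduced substrate affinity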
GPR151 activ – activators of human GPR151, primary screen, cell-based, PathHunter beta-arrestin, luminescence; AID 1508602, 2020; activation, % at 11.2 µM; actives 1% (n = 650,000); G-protein coupled receptor 151 (Homo sapiens), Q8TDV0; PathHunter beta-arrestin GPR151 cells; in the data active means activation above about 4.9%;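 further: 0% = median of compound wells and 100% = cells with positive control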
TEAD-YAP block – TEAD-YAP interaction inhibition, primary screen, TEAD-YAP interaction inhibitor project, luminescence, HEK-TIYL cells; inhibition, % at 9.12 µM; actives 1.4% (n = 640,000); TEAD-Gal4/YAP UAS-luciferase luminescence; AID 1259422, 2018; in the data active means inhibition above about 32%;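 further: 0% = median of test compound wells and 100% = reference inhibitor wells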
MITF inh – MITF inhibitors, primary screen, biochemical, AlphaScreen, human | inhibition, % at 2.6 µM | AlphaScreen MITF homodimerization, bead proximity signal | actives 0.91% (n = 650,000) | Microphthalmia-associated transcription factor (Homo sapiens), O75030 | AID 1259374, 2018; in the data active means inhibition above about 50%;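 further: 0% = vehicle wells with protein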
GPR151 confirm – GPR151 activators, triplicate retest, confirmation, cell-based, PathHunter beta-arrestin, luminescence | shares compounds with GPR151 activ | AID 1508609, 2020 | activation, % at 11.2 µM | 6,700 tested, under 10 active | GPR151 PathHunter beta-arrestin cells, 90 min; % of EA-reagent control over plate median;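 active means mean percent activation across replicates above the confirmation screen cutoff of 4.91%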
GPR119 ag – GPR119 activators in beta-arrestin cells, counter-screen for GPR151 activator project, cell-based, PathHunter beta-arrestin, luminescence, triplicate; AID 1508611, 2020; 90 min; 0 = compound-well median, 100 = enzyme-acceptor control; shares compounds with GPR151 activ; activation, % at 11.2 µM; actives 0.3% (n = 6,700);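 active means mean percent activation in the counterscreen above 29.09%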;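 further: counterscreen on off-target GPR119 to flag nonselective hits from the GPR151 activator screen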
Target sequence (Q8TDV5 whole entry, looked up): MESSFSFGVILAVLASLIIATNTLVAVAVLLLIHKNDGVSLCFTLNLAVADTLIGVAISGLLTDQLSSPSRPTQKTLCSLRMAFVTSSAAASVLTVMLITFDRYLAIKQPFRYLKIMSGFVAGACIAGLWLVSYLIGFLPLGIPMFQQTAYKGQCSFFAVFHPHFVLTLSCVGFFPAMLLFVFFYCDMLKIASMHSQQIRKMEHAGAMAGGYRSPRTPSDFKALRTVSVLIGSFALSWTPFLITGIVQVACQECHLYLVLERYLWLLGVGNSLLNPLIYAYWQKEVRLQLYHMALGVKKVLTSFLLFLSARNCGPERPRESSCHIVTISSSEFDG
An asterisk follows results filed as active; . = no result given; ! = not confirmed by another sample.

SMILES | FBW7 activator | GPR151 activ | TEAD-YAP block | MITF inh | GPR151 confirm | GPR119 ag
O=C1c2ccccc2-c2onc3c(N4CCCCC4)cc(Nc4ccccc4)c1c23 | 0 | -1 | 7 | 40 | . | .
CCOC(=O)N1CCN(C(=S)Nc2cc(Cl)ccc2OC)CC1 | 0 | 1 | 1 | 2 | . | .
Cc1cccc(OCCn2cnc3ccccc3c2=O)c1C | 0 | 0 | -9 | 4 | . | .
O=[N+]([O-])c1ccc(-c2nnc(-c3ccc4c(c3)OCO4)o2)cc1 | 0 | -2 | -6 | -20 | . | .
N/C(=N\OC(=O)c1ccncc1)c1cccnc1 | 1 | 5.8* | -20 | 12 | 0 | 0
COc1ccc(NC(C)C(=O)N/N=C/c2ccccc2Cl)cc1 (centres undefined) | 0 | 7.3* | 6 | 17 | 0 | -7
COc1cc(NC(=O)c2ccc(-c3ccc(C(=O)NC4CC4)cc3)s2)cc(OC)c1OC | 0 | 5.3* | 43* | 7 | 1 | 4
Cc1cc2c(cc1Br)C(=O)c1ccccc1-2 | 0 | 0 | -5 | -7 | . | .
Cc1ccc(C(=O)NCN2CCN(c3ccccc3)CC2)cc1 | 0 | 6.0* | 9 | 7 | 0 | -7
CN1C(C(=O)c2ccccc2)=C(N2CCCCC2)c2ccccc2S1(=O)=O | 0 | 8.1* | 4 | -1 | 0 | 8
COc1ccc(/C=C2/Sc3ccc(C(=O)NC(C)(C)C)cc3NC2=O)cc1 | 0 | 0 | -4 | -1 | . | .
O=C(O)c1cccc(NCc2cccc3ccccc23)c1 | 0 | 11* | -19 | 10 | 0 | 3
COC(=O)C1=C(C)N(C)C(=O)NC1c1ccccc1OC (centres undefined) | 1 | 1 | 9 | 11 | . | .
CN1CCCC(n2nc(Cc3ccc(Cl)cc3)c3ccccc3c2=O)CC1 (centres undefined) | 0 | 5.4*! | 3 | -20 | 2 | 28
CC(C)C[C@@H](NC(=O)OCC1c2ccccc2-c2ccccc21)C(=O)O | 0 | 7.8* | . | -5 | -1 | -6
COc1ccc(-c2nnc3sc(NC(=O)C(C)C)nn23)cc1OC | 0 | 14* | 8 | -3 | 2 | -6
CCN1CCN(C(c2ccccc2)c2sc3nc(-c4ccco4)nn3c2O)CC1 (centres undefined) | 0 | 5.3* | 3 | -12 | -1 | 2
O=C(Nc1ccc(I)cc1)C1CC(=O)N(CCO)C(=Nc2ccccc2)S1 (centres undefined) | 0 | 2 | 1 | -18 | . | .
CCOC(=O)CCC(=O)Nc1cccc(Cl)c1Cl | 0 | 6.9* | 4 | 5 | 0 | -4
O=C(CCN1CCN(C2c3ccccc3-c3ccccc32)CC1)Nc1ccccc1F | 0 | 5.1* | -4 | 6 | 1 | 10
O=C(NCCCO)c1cccc([N+](=O)[O-])c1 | 0 | 5.1* | -1 | 1 | 0 | 6
CCOc1ccccc1NC(=O)c1ccoc1C | 0 | 5.9* | 9 | 6 | 1 | -7
COc1ccc(/C=N/NC(=O)C(=O)Nc2cccc(Cl)c2)cc1OC | 0 | 7.4* | -4 | -7 | 0 | 2
O=C(NC(=S)NC(=O)c1ccccc1F)c1ccccc1F | 0 | 2 | 10 | 8 | . | .
CC(C)n1cnc2c(NCc3ccccc3)nc(Nc3ccc(-n4ccnc4)cc3)nc21 | 0 | 3 | -6 | 14 | . | .
SMILES | FBW7 activator | GPR151 activ | TEAD-YAP block | MITF inh | GPR151 confirm | GPR119 ag
Cc1cccc(Cc2c(C)nc3c(C(=O)NCC4CCCO4)cnn3c2C)c1 (centres undefined) | 0 | 5.1* | -1 | -10 | 0 | -1
COc1ccc(CNC(=O)CN(C)S(=O)(=O)c2ccc(Cl)cc2)cc1 | 0 | 5.4* | 4 | 13 | 0 | -5
CN(c1ccccc1)S(C)(=O)=O | 0 | 3 | -1 | -5 | . | .
Fc1ccc(Cn2nnnc2CN(Cc2cccnc2)Cc2ccco2)cc1 | 0 | -1 | -7 | -6 | . | .
COC(=O)C(C)CNCc1ccccc1 (centres undefined) | 0 | 0 | -3 | 7 | . | .
CC1(C)c2ccccc2N(CC(=O)NCc2ccc(Cl)cc2)C12C=Cc1cc([N+](=O)[O-])ccc1O2 (centres undefined) | 0 | 6.3* | -5 | 10 | -1 | -4
O=S(=O)(NO)c1ccccc1 | . | -1 | . | 19 | . | .
O=C1c2cc3ccccc3cc2C(=O)N1Cc1ccco1 | 0 | 5.8* | 9 | 17 | 0 | -8
O=C(O)c1ccccc1C(=O)Nc1ncc(S(=O)(=O)c2ccc([N+](=O)[O-])cc2)s1 | 0 | -1 | 8 | 22 | . | .
O=C(COc1ccccc1)NC(=S)Nc1ccc(Cl)cn1 | 0 | 3 | -3 | 9 | . | .
COc1cc(C2NC(=O)c3c(sc4c3CCN(C)C4)N2)ccc1O (centres undefined) | 0 | 0 | 16 | 3 | . | .
Cc1ccc(S(=O)(=O)Nc2ccccc2C(=O)Nc2nc3ccc(Cl)cc3s2)cc1 | 0 | 1 | 2 | -11 | . | .
COc1cccc(CN2CCN(C(=O)c3cc(OC)cc(OC)c3)CC2)c1 | 0 | -1 | -5 | 43 | . | .
CC1CN(c2nc3c(c(=O)[nH]2)CCN(Cc2c(O)ccc4ccccc24)C3)CC(C)O1 (centres undefined) | 0 | 5.2* | 4 | 9 | 1 | 1
CC(C)(C)NC(=O)CN(Cc1cccs1)C(=O)C(=O)Nc1ccc2c(c1)OCCO2 | 0 | 0 | 10 | -7 | . | .
COc1ccccc1C(=O)Nc1ccnn1C1CCN(Cc2ccc3nsnc3c2)CC1 | 0 | 5.6* | 6 | 5 | 1 | 7
COc1ccc(C2=N/C(=C\c3cccc(Cl)c3Cl)C(=O)O2)cc1 | 0 | 0 | 0 | 16 | . | .
OCCN1CCN(C2CCN(Cc3cccc4ccccc34)CC2)CC1 | 0 | 7.6* | 4 | 9 | 1 | 10
Cc1ccc(C2CC(=O)n3nc(N)nc3N2)cc1 (centres undefined) | 0 | 5.9* | -1 | 14 | 0 | 5
CCCn1cnc2sc(C(=O)Nc3ccccc3OC)c(C)c2c1=O | 0 | 11* | -8 | 0 | -1 | -12
COc1ccc(-c2cccc(C(=O)NCCN(C(C)C)C(C)C)n2)cc1 | 0 | 8.8* | 6 | -3 | 0 | 3
CC(C)C(=O)OCCN1C(=O)c2cccc3c(N4CCOCC4)ccc(c23)C1=O | 0 | 6.6* | -5 | 0 | 0 | 12
